Drawing on PubChem BioAssay (Tox21), this text covers outcome and activity change, negative = cytotoxicity for 40 molecules.

Inconclusive results are not listed. Active and inactive are the calls of the source. The call rests on the fitted dose curve; in most records, active means well fitted cell-killing curve with a large enough effect in the repeat runs; inconclusive means weak or mixed curves, or effect the other way; inactive means no such curve, though single readings can be large or run the other way.
On the % scale 0 is the no-effect control and ±100 the full control effect.

The nature of the assay: qHTS assay for small molecule activators of the heat shock response signaling pathway - cell viability counter screen (AID 743209). Further: nearly all actives have a fitted effect of over 50% in size. Particulars: HSE-bla HeLa viability, CellTiter-Glo luminescence, 5 h; series mostly up to 62.6 µM. From the text:
U.S. Tox21 Program National Center for Advancing Translational Sciences [NCATS] NIH Chemical Genomics Center [NCGC] U.S. Environmental Protection Agency [EPA] National Institutes of Environmental Health Sciences [NIEHS] National Toxicology Program [NTP] U.S. Food and Drug Administration [FDA] Tox21 Assay Overview: Various chemicals, environmental and physiological stress conditions may lead to the activation of heat shock response/ unfolded protein response (HSR/UPR). There are three heat shock transcription factors (HSFs) (HSF-1, -2, and -4) mediating transcriptional regulation of the human HSR. To identify the compounds that activate HSR signaling, HSE-bla HeLa cell line (Invitrogen, Carlsbad, CA, USA) containing a beta-lactamase reporter gene under the control of the heat shock response elements was used to screen Tox21 10K compound library. The cytotoxicity of the Tox21 compound library against the HSE-bla HeLa cell line was tested in parallel by measuring the cell viability using CellTiter-Glo assay (Promega, Madison, WI) in the same wells.
Tox21 Assay Protocol Summary: The CellSensor HSE-bla HeLa cells (Invitrogen, Carlsbad, CA, USA) were dispensed at 1500 cells/6uL/well into 1536-well black wall/clear bottom plates using a Multidrop combi (Thermo Fisher Scientific, Waltham, MA) dispenser. After the assay plates were incubated at 37 C and 5% CO2 overnight, 23 nL of compounds dissolved in DMSO, positive controls or DMSO only was transferred to the assay plate by a Pintool station (Kalypsys, San Diego, CA). The plates were incubated at 37 C for 5 h. After 1 uL of LiveBLAzerTM B/G FRET substrate was added using a Flying Reagent Dispenser (FRD, Beckman Coulter, Indianapolis, IN, USA), the plates were incubated at room temperature for 2.5 h, and fluorescence intensity was measured by an Envision plate reader (PerkinElmer, Shelton, CT). For cell viability readout that measures cytotoxicity, 3 ul/well of CellTiter-Glo reagent was added into the assay plates using a FRD. After 30 min incubation at room temperature, the luminescence intensity in the plates was measured using a ViewLux (PerkinElmer) plate reader.
For `CCCc1c2oc(C(=O)O)cc(=O)c2cc2c(=O)cc(C(=O)O)n(CC)c12`, the molecule was classed as inactive.

Take `CCOC(=O)CS`: the molecule was called inactive.

Take `COC(=O)C(C)O` (stereo not given): the result was inactive.

For the molecule `C=CCCCCCCCCO`, the outcome was inactive.

Consider `O=C(O)C(=O)Cc1c[nH]c2ccccc12`, for which the result was inactive.

As for `CCCS(=O)c1ccc2nc(NC(=O)OC)[nH]c2c1` (stereo not given), the molecule was called inactive.

As for `CC(=O)O[C@H]1CC[C@@]2(C)C(=CC[C@@H]3[C@@H]2CC[C@]2(C)C(C(C)=O)=CC[C@@H]32)C1`, the call was inactive.

As to `CC[C@H]1CC[C@H](NCc2cc3c(cc2OC)[C@H]2C[C@H]2C(=O)N3C)[C@H](c2ccccc2)N1`, the molecule was called inactive.

With `CCOC(=O)COc1ccc2c(c1)CC(NCC(O)c1cccc(Cl)c1)CC2` (stereo not given), the call was inactive.

With `O=[N+]([O-])c1nccn1CO[C@@H](CO)[C@H](O)CO`, the result was inactive.

Turning to `CCCCCCCCc1ccc(S(=O)(=O)O)cc1`, the call was inactive.

`CC(C)C1=CC2=CC[C@@H]3[C@](C)(CCC[C@@]3(C)C(=O)O)[C@H]2CC1`: the molecule was called inactive.

With `CCOc1ccc(OCC)c(Cl)c1`, the outcome was inactive.

On to `O=C(O)c1ccccc1Nc1cc(Cl)ccc1C(=O)O`, for which the call was inactive.

For the molecule `CC(C)NC[C@@H](O)COc1cccc2ccccc12`, the molecule was classed as inactive.

For `Cc1cc(NS(=O)(=O)c2ccc(N)cc2)nc(C)n1`, the outcome was inactive.

For `COc1ccc2nc(NC(=O)Nc3ccccc3)sc2c1`, the outcome was inactive.

Regarding `CC(=O)OC1C2(C)CCC(C2)C1(C)C` (stereo not given), the molecule was called inactive.

Take `O=C1CCCCCCCCCCC(=O)OCCO1`: the outcome was inactive.

Consider `CCCCC(CC)COC(=O)COc1cc(Cl)c(Cl)cc1Cl` (stereo not given), for which the result was inactive.

In the case of `CCCCC1CCC(=O)O1` (stereo not given), the molecule was classed as inactive.

As to `CCOC(=O)C1CC(=O)C(=C(O)C2CC2)C(=O)C1` (stereo not given), the molecule was classed as inactive.

In the case of `CCCCCCCCOC(=O)CCCCCCCCC(=O)OCCCCCCCC`, the outcome was inactive.

Consider `CCN(CC)CCNC(=O)COc1ccc(Cl)cc1`, for which the call was inactive.

As to `Cc1ccc(C)c(N)c1`, the call was inactive.

With `C=CCCC=C`, the outcome was inactive.

Regarding `CC1=C(CC(=O)O)c2cc(F)ccc2/C1=C\c1ccc(S(C)(=O)=O)cc1`, the molecule was called inactive.

As for `O=C(O)c1cccc(Cl)c1Cl`, the outcome was inactive.

Consider `CC(=O)N(CC(O)CN(C(C)=O)c1c(I)c(C(=O)NCC(O)CO)c(I)c(C(=O)NCC(O)CO)c1I)c1c(I)c(C(=O)NCC(O)CO)c(I)c(C(=O)NCC(O)CO)c1I` (stereo not given), for which the call was inactive.

For the molecule `ICCc1ccccc1`, the call was inactive.

For the molecule `CCOc1ccc2nc(N)sc2c1`, the molecule was classed as inactive.

With `CCOc1ccccc1N`, the outcome was inactive.

With `O=C(O)[C@@H]1CSCN1`, the outcome was inactive.

As for `O=C1CCC(C2CCCCC2)CC1`, the molecule was called inactive.

Regarding `NC(Cc1ccc(F)cc1)C(=O)O` (stereo not given), the activity change, negative = cytotoxicity is -7.91% [at 5.95 µM] (inactive).

For the molecule `NS(=O)(=O)c1cc(-c2nn[nH]n2)c(NCc2cccs2)cc1Cl`, the molecule was called inactive.

As to `Cc1cn([C@@H]2O[C@H](CO)[C@@H](O)[C@@H]2F)c(=O)[nH]c1=O`, the molecule was called inactive.

With `C=CC1CO1` (stereo not given), the outcome was inactive.

As for `CCCCCCCCCC#N`, the result was inactive.

Consider `CC(C)(C)c1cccc(O)c1`, for which the molecule was classed as inactive.
